# Test results: PubChem BioAssay AID492998 (Southern Research Specialized Biocontainment Screening …, 2010)
# In all, about 2,300 compounds went through this assay and about 550 (24%) were called active. No rule for the calls is given here. The list is a sample of the results. Results with a measured potency or affinity are listed apart.
# Test: Vero E6 cell cytotoxicity, dose response, cytotoxicity control for non-replicating M. tuberculosis project, secondary assay (AID 492998);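 also: 100% = vehicle-treated cells and 0% = background wells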
# Conditions: series mostly up to 20 µM; viability: at the top concentration
row,Structure (SMILES),viability
1,CC1(C)C[C@H]2C=C(C=O)[C@]3(C=O)C[C@]3(C)[C@H]2C1,96.4% (inactive)
2,CCc1ccc(C(=O)COC(=O)c2ccc(Cl)nc2)cc1,105% (inactive)
3,O=C(OCc1nnc(-c2ccccc2)o1)c1ccc(Br)o1,92.2% (inactive)
4,Nn1c(SCCOc2ccc(Cl)cc2)nnc1-c1cccnc1,94.8% (inactive)
5,COc1ccc(C(=O)COC(=O)c2ccc([N+](=O)[O-])s2)cc1OC,84.3% (inactive)
6,COc1cc(C=O)ccc1OCCOCCOc1ccc(Cl)cc1,103% (inactive)
7,COC(=O)CCc1nc2c(C#N)c(-c3ccc(Cl)cc3)ccn2n1,105% (inactive)
8,O=C(Nc1ccc(Br)cc1)c1cc([N+](=O)[O-])cc([N+](=O)[O-])c1,98.3% (inactive)
9,O=C(NCC1CCCCC1)c1ccco1,101% (inactive)
10,Oc1ccccc1-c1nnc(COc2ccccc2)o1,78.1% (inactive)
11,Cc1cccc(NCCC(=O)c2ccc([N+](=O)[O-])cc2)c1C,75.4% (inactive)
12,O=[N+]([O-])c1ccc(CN2CCN(c3ccc(Cl)cc3)CC2)o1,108% (inactive)
13,Cc1cccc(NC(=O)c2n[nH]c([N+](=O)[O-])c2Br)c1C,102% (inactive)
14,CC1CC(C)CN(C(=O)COC(=O)c2ccc([N+](=O)[O-])o2)C1 (stereo not given),96.2% (inactive)
15,Cc1ccc(CCC(=O)Nc2ccc(C)c(C)c2)o1,103% (inactive)
16,CC12CN3CC(C)(CN(C1)C3c1ccc([N+](=O)[O-])o1)C2 (stereo not given),92.9% (inactive)
17,COc1ccc(NC(=O)c2ccc(-c3ccc([N+](=O)[O-])cc3)o2)cc1OC,106% (inactive)
18,Cc1cccc(CSc2nnc(-c3ccco3)o2)c1,99.6% (inactive)
19,CC(C)(C)c1ccc(OCCCC(=O)NC2=NCCS2)cc1,86% (inactive)
20,Cc1ccc(NC(=O)COc2ccccc2)cc1Cl,101% (inactive)
21,O=C(NCCC1=CCCCC1)c1coc(=O)c(Br)c1,106% (inactive)
22,O=C(COC(=O)c1ccc(Br)o1)Nc1ncc([N+](=O)[O-])s1,105% (inactive)
23,COC(=O)c1ccc(COC(=O)CCS(=O)(=O)c2ccc(C)cc2)cc1,99.5% (inactive)
24,CCOC(=O)CC(=O)Nc1ccc(C(=O)OCC)cc1,107% (inactive)
25,C=CCc1ccc2oc(C(=O)OCC)cc(=O)c2c1O,93.4% (inactive)

row,Structure (SMILES),viability
1,CCNC(=O)NC(=O)C(C)OC(=O)CCCSc1nc2ccccc2s1 (stereo not given),99% (inactive)
2,Cc1cccc(C)c1NC(=O)COC(=O)CCc1c[nH]c2ccccc12,103% (inactive)
3,O=S1(=O)N=C(N/N=C/C=C/c2ccccc2)c2ccccc21,82.8% (inactive)
4,O=C(Nc1ccc([N+](=O)[O-])cc1)c1ccc(Cn2cc([N+](=O)[O-])cn2)cc1,82.7% (inactive)
5,O=C(Nc1ccccc1F)c1ccc(CSc2ccccc2)o1,96.3% (inactive)
6,Cc1ccc(NC(=O)c2noc(C(C)C)c2[N+](=O)[O-])cc1,90.1% (inactive)
7,COCCn1c(C)cc(C(=O)COC(=O)c2ccc([N+](=O)[O-])o2)c1C,82% (inactive)
8,Cc1cc(C)c(C(=O)COC(=O)c2ccc([N+](=O)[O-])o2)cc1C,104% (inactive)
9,Cc1cc(C(=O)N/N=C/c2ccc([N+](=O)[O-])o2)c(C)o1,79.9% (inactive)
10,Cc1[nH]c2ccccc2c1C(=O)C(C)OC(=O)c1ccc([N+](=O)[O-])o1 (stereo not given),80.2% (inactive)
11,CCCCC1CCC(C(=O)Nc2ccc(S(=O)(=O)Nc3nccs3)cc2)CC1 (stereo not given),101% (inactive)
12,CCCOC(=O)c1ccc(NC(=O)c2ccccc2OC)cc1,97.1% (inactive)
13,CCOC(=O)C1CCN(Cc2ccc(-c3ccccc3)cc2)CC1,116% (inactive)
14,OC(C#CCN1CCOCC1)c1cccs1 (stereo not given),97.2% (inactive)
15,C=CCNc1nnc(Sc2ncccc2[N+](=O)[O-])s1,88.3% (inactive)
16,S=C1CN=C(c2ccccc2)c2cc(Cl)ccc2N1,106% (inactive)
17,CC(C)Oc1ccc(C(=O)CCN2CCCCC2)cc1,88.4% (inactive)
18,Cc1ccc(CCC(=O)Nc2cc(Cl)ccc2Cl)o1,95.9% (inactive)
19,CCOc1ccc(CC(=O)N2N=C(C)CC2(O)C(F)(F)F)cc1 (stereo not given),94.2% (inactive)
20,O=C(NCc1ccc(F)cc1)c1ccc(Br)o1,95.5% (inactive)
21,CCn1nnc(NC(=O)c2ccc(-c3ccc(Cl)cc3)o2)n1,96.3% (inactive)
22,Cc1ccc(OCC(=O)N/N=C/c2ccc([N+](=O)[O-])o2)cc1,94.7% (inactive)
23,CCn1nnc(NC(=O)COc2ccc(C3CCCCC3)cc2)n1,98.9% (inactive)
24,O=C(c1ccc([N+](=O)[O-])o1)N1CCN(Cc2ccccc2)CC1,89.4% (inactive)
25,O=C(NCCC1=CCCCC1)c1ccc(F)cc1,102% (inactive)

row,Structure (SMILES),viability
1,O=C(CCC1CCCC1)Nc1ccc(Br)cn1,80.5% (inactive)
2,O=C(c1cc(F)ccc1F)C1CCCN(Cc2ccc3nonc3c2)C1 (stereo not given),85% (inactive)
3,CC(C)Cn1c(N)c(C(=O)COC(=O)c2cnc(Cl)c(Cl)c2)c(=O)n(C)c1=O,92.2% (inactive)
4,COc1cc(N=c2ssnc2Cl)cc(OC)c1,101% (inactive)
5,CCOC(=O)COc1ccc2c(=O)cc(-c3ccccc3)oc2c1,111% (inactive)
6,COC(=O)C(C)Oc1ccc2cc(-c3ccccc3)c(=O)oc2c1 (stereo not given),109% (inactive)
7,Cc1ccccc1OCC(=O)OCC(=O)c1ccc[nH]1,101% (inactive)
8,Fc1ccc(-c2nnc(CSc3nnc(-c4cccs4)o3)o2)cc1,100% (inactive)
9,Fc1ccc(-c2nnc(-c3ccc(F)cc3)o2)cc1,97.5% (inactive)
10,Cc1ccc(-c2nnc(-c3cccs3)o2)cc1,95.6% (inactive)
11,COc1cccc(OCc2nnc(-c3cccs3)o2)c1,108% (inactive)
12,Cc1cc(C(=O)N/N=C/c2ccc(OC(=O)c3ccccc3Br)cc2)n[nH]1,92.3% (inactive)
13,Oc1oc(-c2ccco2)nc1C=Nc1cccc(Cl)c1,93.7% (inactive)
14,CCc1cc(C(c2ccncc2)N2CCN(C)CC2)c(NC(=O)c2ccccc2)s1 (stereo not given),101% (inactive)
15,CCOC(=O)C1(CC2CCCCO2)CCN(Cc2nccn2-c2ccc(OC)cc2)CC1 (stereo not given),106% (inactive)
16,COC12C(COC(N)=O)C3=C(C(=O)C(C)=C(N)C3=O)N1CC1C2N1C (stereo not given),79.6% (inactive)
17,c1ccc(C2=Nc3ccccc3OC2)cc1,98.2% (inactive)
18,Cc1cc2nc(/N=C(\N)NC(=O)C(C)C)nc(C)c2cc1C,83.2% (inactive)
19,Cc1ccc2nc(CCc3nc4ccc(C)cc4[nH]3)[nH]c2c1,90.6% (inactive)
20,CC(C)OC(=O)CCCCCN1C(=O)CSC1=S,76.9% (inactive)
21,O=C(Nc1ccccn1)c1ccc(C(=O)c2ccccc2)cc1,95.9% (inactive)
22,CCCCNC(=O)COC(=O)c1cc(Br)ccc1Cl,99.6% (inactive)
23,Cc1[nH]n2c(=O)c3c(nc2c1-c1ccccc1)CCCC3,75.9% (inactive)
24,CCOC(=O)COc1ccc2c(c1)C(=O)CC1(CCCCC1)O2,97.1% (inactive)
25,O=C(COc1ccc(Cl)cc1)Nc1ccccc1Cl,102% (inactive)
